Assay results from PubChem BioAssay (NCATS).
Unmarked numbers belong to inactive results. Calls follow the shape of the dose curve; as a rule, active = well fitted curve in the direction sought with a large enough effect; inconclusive = small, poorly fitted or top-dose-only effect, or another doubt; inactive = no such curve, though single readings can be large or run the other way.

The molecules below were run against Hexokinase-4 (Homo sapiens) + Glucokinase regulatory protein (Homo sapiens) (UniProt P35557+Q14397) (assay: qHTS assay for inhibitors of recombinant human GCK-GKRP interaction: ADP-Glo assay (AID 743206;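 also: plate controls were DMSO plus enzyme for no effect and no enzyme for full effect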)). Details: ADP-Glo luminescence, 60 min, 0% = vehicle-only wells with enzyme present; series mostly up to 76.9 µM; activity, positive = activation: at the top concentration.
Source text: Glucokinase (GCK) is a glucose sensor in hepatocytes and pancreatic beta-cells. Hepatic GCK is regulated by glucokinase regulatory protein (GKRP), which is predominantly localized to the liver. GKRP binds to GCK inhibiting its activity in the fasting state while in the presence of glucose the GKRP is displaced. There is an additional layer of regulation by fructose 1-phosphate and fructose 6-phosphate, which inhibit and enhance the GCK-GKRP interaction, respectively. GCK plays a role in glucose homeostasis and there is an interest in the development of strategies to activate GCK to lower blood glucose levels in type 2 diabetes. To date the majority of effort has focused on direct activation of GCK and the assays developed herein look to activate GCK by inhibiting its binding to GKRP. A compound that inhibits the interaction of GCK with GKRP could be important for the treatment of diabetes and can also be used as a tool compound to further elucidate GCK-GKRP biology. To that end, we have developed a sensitive HTS biochemical assay where in GCK activity is coupled to luciferase to interrogate the GCK-GKRP interaction. This assay was screened against a small compound library to look for modulators of activity.
2 uL of 15 nM GST-GCK and 15 nM FLAG-GKRP proteins with 2 uM S6P (columns 1-2, 4-48; Millipore, Billerica, MA) are dispensed into Greiner, white solid-bottom 1536-well assay plates; columns 3 receive buffer without GCK as a control for maximum inhibition. Compounds (23 nL) are then transferred via Kalypsys pin tool equipped with 1536-pin array (10 nL slotted pins, V&P Scientific, San Diego, CA). The library compounds are in columns 5-48 and columns 1-4 serve as controls with DMSO in columns 1 and 3 and 26 mM 1:1.5 fold serial of gluckokinase activator (GKA-EMD) in column 2 and 26 mM of the glucokinase activator (GKA-EMD) in column 4. Following addition of compound, 1 uL of ATP […] is added, and the plate is incubated for 60 minutes at room temperature. The amount of ADP is then quantified by the ADP-Glo Kit (Promega, Madison, WI). First, 2 uL of the first kit reagent is added, and the reaction is incubated for 45 minutes; then, 4 uL of the second kit reagent are added and the reaction is incubated for 30 minutes at which time the luminescence is read on a Viewlux plate reader (Perkin-Elmer, Waltham, MA). The final concentration of reagents in the reaction are 0.4 mM ATP, 25 mM Hepes pH 7.6, 25 mM KCl, 2 mM MgCl2, 1 mM DTT, 0.025% BSA, 0.01% Tween 20, 5 mM glucose. Data are normalized to DMSO-treated control columns with (maximum signal) and without (minimum signal) enzyme.

Chain of Hexokinase-4 (Homo sapiens) + Glucokinase regulatory protein (Homo sapiens) (P35557 whole entry, looked up): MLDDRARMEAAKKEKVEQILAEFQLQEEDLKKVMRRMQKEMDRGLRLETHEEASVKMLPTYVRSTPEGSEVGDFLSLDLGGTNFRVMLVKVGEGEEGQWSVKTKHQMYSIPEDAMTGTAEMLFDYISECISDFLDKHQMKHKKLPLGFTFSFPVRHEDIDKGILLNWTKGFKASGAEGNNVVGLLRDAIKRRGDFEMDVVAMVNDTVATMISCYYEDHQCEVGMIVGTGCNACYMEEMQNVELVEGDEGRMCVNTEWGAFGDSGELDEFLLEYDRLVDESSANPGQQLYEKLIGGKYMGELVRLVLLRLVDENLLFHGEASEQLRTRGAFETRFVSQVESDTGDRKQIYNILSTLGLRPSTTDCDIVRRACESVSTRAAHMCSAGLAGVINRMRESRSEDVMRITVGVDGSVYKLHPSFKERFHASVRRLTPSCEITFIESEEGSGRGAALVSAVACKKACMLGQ
Chain of Hexokinase-4 (Homo sapiens) + Glucokinase regulatory protein (Homo sapiens) (Q14397 whole entry, looked up): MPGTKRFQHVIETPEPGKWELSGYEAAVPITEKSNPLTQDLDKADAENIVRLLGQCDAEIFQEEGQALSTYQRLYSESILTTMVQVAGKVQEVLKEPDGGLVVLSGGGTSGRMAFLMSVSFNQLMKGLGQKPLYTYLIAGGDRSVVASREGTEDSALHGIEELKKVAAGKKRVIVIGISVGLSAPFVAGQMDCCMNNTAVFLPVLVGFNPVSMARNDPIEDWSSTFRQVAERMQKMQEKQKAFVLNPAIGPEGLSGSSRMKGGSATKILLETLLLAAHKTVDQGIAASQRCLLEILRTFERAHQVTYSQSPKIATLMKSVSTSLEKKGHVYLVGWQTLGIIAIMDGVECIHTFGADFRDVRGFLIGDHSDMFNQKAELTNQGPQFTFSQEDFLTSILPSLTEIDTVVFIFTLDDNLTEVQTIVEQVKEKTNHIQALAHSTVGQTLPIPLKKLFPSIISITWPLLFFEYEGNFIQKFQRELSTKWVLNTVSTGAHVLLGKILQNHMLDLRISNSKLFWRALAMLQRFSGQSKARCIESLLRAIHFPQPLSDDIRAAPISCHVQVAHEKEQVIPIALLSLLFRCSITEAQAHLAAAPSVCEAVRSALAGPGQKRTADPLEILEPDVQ

Question: How did the “activity, positive = activation” value turn out when `C[C@]12CCC(=O)C=C1CC[C@@H]1[C@@H]2[C@@H](O)C[C@@]2(C)[C@H]1CC[C@]2(O)C(=O)CO` was run?
Answer: The value was 2.98%.

Question: `CN1CCN(CCCN2c3ccccc3Sc3ccc(C(F)(F)F)cc32)CC1` was tested. Which “activity, positive = activation” value did it give?
Answer: The value was -4.36%.

Question: For `c1ccc([C@H]2CN3CCSC3=N2)cc1`, which “activity, positive = activation” value is on record?
Answer: The value was 0.931%.

Question: For `NNCCc1ccccc1`, which “activity, positive = activation” value is on record?
Answer: Its value is 4.8%.

Question: With `CCOC(=O)N1CCC(=C2c3ccc(Cl)cc3CCc3cccnc32)CC1` as the molecule, how does the “activity, positive = activation” value read?
Answer: The value was -6.24%.

Question: Which “activity, positive = activation” value does the source give for `Cc1[nH]c(=O)c(C#N)cc1-c1ccncc1` here?
Answer: Its value is 2.52%.

Question: How did the “activity, positive = activation” value turn out when `N=c1nc(N2CCCCC2)cc(N)n1O` was run?
Answer: Its value is -0.785%.

Question: For `CNC[C@H](O)c1cccc(O)c1`, which “activity, positive = activation” value is on record?
Answer: The value was 0.344%.

Question: How did the “activity, positive = activation” value turn out when `NC[C@H](O)c1ccc(O)c(O)c1` was run?
Answer: Its value is 4.63%.

Question: For `O=c1[nH]cnc2[nH]ncc12`, which “activity, positive = activation” value is on record?
Answer: The value was 3.36%.

Question: How did the “activity, positive = activation” value turn out when `O=C1CCc2cc(OCCCCc3nnnn3C3CCCCC3)ccc2N1` was run?
Answer: The value was -0.0208%.

Question: With `Oc1ccc(C2CNCCc3c2cc(O)c(O)c3Cl)cc1` (stereo not given) as the molecule, how does the “activity, positive = activation” value read?
Answer: The value was -1.26%.

Question: `NCCCC(N)(C(=O)O)C(F)F` (stereo not given) was tested. Which “activity, positive = activation” value did it give?
Answer: Its value is 1.05%.

Question: With `CCCCNc1cc(C(=O)O)cc(S(N)(=O)=O)c1Oc1ccccc1` as the molecule, how does the “activity, positive = activation” value read?
Answer: Its value is 4.03%.

Question: How did the “activity, positive = activation” value turn out when `O=c1n(CCCN2CCN(c3cccc(Cl)c3)CC2)nc2ccccn12` was run?
Answer: The value was 1.95%.

Question: `Cc1cnc(NC(=O)C2=C(O)c3ccccc3S(=O)(=O)N2C)s1` was tested. Which “activity, positive = activation” value did it give?
Answer: The value was 2.77%.

Question: Which “activity, positive = activation” value does the source give for `CC(C)(Sc1ccc(CCN(CCCCC2CCCCC2)C(=O)NC2CCCCC2)cc1)C(=O)O` here?
Answer: Its value is 12.2%.

Question: Which “activity, positive = activation” value does the source give for `Cc1[nH]c(=O)c(C#N)cc1-c1ccc2nccn2c1` here?
Answer: Its value is -4.14%.

Question: How did the “activity, positive = activation” value turn out when `CC(C)NCC(O)COc1ccc(COCCOC(C)C)cc1` (stereo not given) was run?
Answer: Its value is -3.04%.

Question: `O=C(Nc1nc2ccccc2n1CCN1CCOCC1)c1cccc([N+](=O)[O-])c1` was tested. Which “activity, positive = activation” value did it give?
Answer: The value was 1.6%.

Question: `OC(CCN1CCCCC1)(c1ccccc1)C1CC2C=CC1C2` (stereo not given) was tested. Which “activity, positive = activation” value did it give?
Answer: Its value is 5.28%.

Question: With `Nc1nc2ccc(OC(F)(F)F)cc2s1` as the molecule, how does the “activity, positive = activation” value read?
Answer: The value was 1.03%.

Question: How did the “activity, positive = activation” value turn out when `Cc1oncc1C(=O)Nc1ccc(C(F)(F)F)cc1` was run?
Answer: Its value is 0.443%.

Question: For `Clc1cccc(Cl)c1NC1=NCCN1`, which “activity, positive = activation” value is on record?
Answer: The value was 2.52%.

Question: With `NS(=O)(=O)c1cc2c(cc1Cl)NC=NS2(=O)=O` as the molecule, how does the “activity, positive = activation” value read?
Answer: Its value is 5.32%.

Question: Which “activity, positive = activation” value does the source give for `CCC(C)N(C)C(=O)c1cc2ccccc2c(-c2ccccc2Cl)n1` (stereo not given) here?
Answer: The value was 2.14%.

Question: `O=C(O)COCCN1CCN(C(c2ccccc2)c2ccc(Cl)cc2)CC1` (stereo not given) was tested. Which “activity, positive = activation” value did it give?
Answer: The value was 0.754%.

Question: How did the “activity, positive = activation” value turn out when `CCn1cc(C(=O)O)c(=O)c2cc(F)c(N3CCNC(C)C3)c(F)c21` (stereo not given) was run?
Answer: Its value is 3.82%.

Question: With `C1COC(NC(C2CC2)C2CC2)=N1` as the molecule, how does the “activity, positive = activation” value read?
Answer: Its value is -0.126%.

Question: With `Nc1ccc(S(=O)(=O)Nc2ccnn2-c2ccccc2)cc1` as the molecule, how does the “activity, positive = activation” value read?
Answer: Its value is 2.05%.

Question: For `NC(=O)c1cnccn1`, which “activity, positive = activation” value is on record?
Answer: Its value is 0.633%.

Question: How did the “activity, positive = activation” value turn out when `Cc1ccccc1C(OCCN(C)C)c1ccccc1` (stereo not given) was run?
Answer: The value was 4%.

Question: For `CC(C[N+](C)(C)C)OC(N)=O` (stereo not given), which “activity, positive = activation” value is on record?
Answer: The value was 0.654%.

Question: `CCN(CC)CCCC(C)Nc1ccnc2cc(Cl)ccc12` (stereo not given) was tested. Which “activity, positive = activation” value did it give?
Answer: Its value is 2.08%.

Question: With `Cn1cnc([N+](=O)[O-])c1Sc1ncnc2nc[nH]c12` as the molecule, how does the “activity, positive = activation” value read?
Answer: Its value is 3%.

Question: How did the “activity, positive = activation” value turn out when `CC(C)C[C@H](NC(=O)[C@@H](O)[C@H](N)Cc1ccccc1)C(=O)O` was run?
Answer: Its value is 1.17%.

Question: For `N[C@@H]1CONC1=O`, which “activity, positive = activation” value is on record?
Answer: Its value is 4.41%.

Question: With `O=C1CCC(N2C(=O)c3ccccc3C2=O)C(=O)N1` (stereo not given) as the molecule, how does the “activity, positive = activation” value read?
Answer: The value was 4.77%.

Question: With `O=NN(CCCl)C(=O)NCCCl` as the molecule, how does the “activity, positive = activation” value read?
Answer: Its value is 3.03%.

Question: With `NC(N)=NC(=O)c1nc(Cl)c(N)nc1N` as the molecule, how does the “activity, positive = activation” value read?
Answer: Its value is 5.38%.
